# D3 antag: antagonists of human D3 dopamine receptor | D3R cells, DiscoveRx beta-arrestin luminescence, antagonist mode; active compounds read low | max response, negative = inhibition, % | actives 2.5% (n = 360,000) | AID 652054; in the data active = max response below about -50%; inconclusive = no clear call, values can overlap the other calls; also: % is scaled to controls: 0 for no effect and ±100 for the full control effect
# Target sequence (P35462 whole entry, looked up): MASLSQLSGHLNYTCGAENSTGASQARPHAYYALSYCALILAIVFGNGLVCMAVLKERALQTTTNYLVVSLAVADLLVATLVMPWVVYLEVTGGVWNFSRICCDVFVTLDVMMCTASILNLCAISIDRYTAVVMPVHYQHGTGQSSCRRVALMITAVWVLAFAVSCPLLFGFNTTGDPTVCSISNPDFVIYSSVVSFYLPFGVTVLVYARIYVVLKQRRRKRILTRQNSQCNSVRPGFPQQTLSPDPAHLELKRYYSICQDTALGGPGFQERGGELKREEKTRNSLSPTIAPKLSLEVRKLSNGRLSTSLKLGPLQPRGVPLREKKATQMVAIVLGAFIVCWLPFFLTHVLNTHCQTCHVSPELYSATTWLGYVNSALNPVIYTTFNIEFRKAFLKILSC
#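 Cells plated overnight at 1500 cells/well, then exposed to library compounds with dopamine controls for 90 minutes at 37 degrees C. DiscoveRx reagent added for 30–60 minutes at room temperature; luminescence read, quantitative HTS format.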
# D3 ag: activates the human D3 dopamine receptor. P35462. D3R DiscoveRx beta-arrestin cells, luminescence, 90 min. max activation, %. actives 0.58% (n = 410,000). AID 652048; in the data active = max activation above about 30%; also: 0% is about no effect
#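 Agonist-mode cell screen: cells plated at 1500/well and incubated overnight at 37 °C, then exposed to library compounds for 90 min at 37 °C. Detection reagent was added for 30–60 min at room temperature, and luminescence was read.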
# GLP1R ag: GLP-1 receptor (human) agonism; P43220; HEK293 GLP-1R CRE-luciferase, luminescence, 4-6 h; cells express a hypersensitive GLP-1R form; Potency, µM (titrated, usually from 45.6 µM), for inactives: at the top dose activation, actives largely listed as activators; actives 0.007% (n = 380,000); also: potency is read from the fitted curve at half-maximal effect; % of control where 0% means no effect
# GLP-1R inv ag: inverse agonists of human GLP-1 receptor | P43220 | Potency, µM (titrated, usually from 38.3 µM), without a hit: at the top dose activity change, negative = inhibition, hits mostly inhibitors | HEK293 GLP-1R CRE-luciferase, luminescence, 24 h; GLP-1R form is constitutively active | actives 1.6% (n = 410,000); also: potency is read from the fitted curve at half-maximal effect; % is scaled to controls: 0 for no effect and ±100 for the full control effect; nearly all actives have a fitted effect of over 55% in size
#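 HEK293 cells stably co-expressing a cAMP-responsive luciferase reporter and constitutively active GLP-1R were seeded, incubated 12 h, then exposed to compounds for 24 h at 37 C. Luminescence was read 12 min after detection reagent; inverse agonists lower signal.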
# An asterisk follows results filed as active; ? = inconclusive; . = no result given; [ ] = another dose, or the depositor's remark. Sampled rows, rich in hits. Any-hit rate of the full collection: about 4.3%. Unless noted, calls follow the shape of the dose curve; as a rule, active = well fitted curve in the direction sought with a large enough effect; inconclusive = small, poorly fitted or top-dose-only effect, or another doubt; inactive = no such curve, though single readings can be large; an effect the other way counts as inactive or inconclusive.
SMILES,D3 antag,D3 ag,GLP1R ag,GLP-1R inv ag
O=C(NCc1ccc(F)cc1Cl)c1cc(=O)[nH]c2ccc(S(=O)(=O)N3CCCCC3)cc12,.,1.7,.,6.4%
COc1ccccc1C(=O)NC1CC2CCC(C1)N2Cc1ccccc1 (stereo not given),-95.2*,-16.7,4.7%,-8.0%
O=C(CN1CCCN(Cc2ccc(F)cc2)S1(=O)=O)NCc1ccccc1Cl,.,-4.9,.,?
Cc1ccc(C(C)C)c(OCCCN2CCc3ccccc3C2)c1,-84.8*,-20.3,-0.8%,?
CC(C)c1nc2ccc(C(=O)Nc3ccccc3F)cc2o1,.,-11.9,.,1.7%
COC(=O)c1c(C)oc2ccc(N(C(=O)c3ccncc3)S(=O)(=O)c3c(C)cc(C)cc3C)cc12,.,11.8,.,-24.3%
CC(C)C[C@H](NC(=O)[C@@H](COC(C)(C)C)NC(=O)[C@H](Cc1ccc(O)cc1)NC(=O)[C@H](CO)NC(=O)[C@H](Cc1c[nH]c2ccccc12)NC(=O)[C@H](Cc1cnc[nH]1)NC(=O)[C@@H]1CCC(=O)N1)C(=O)N[C@@H](CCCN=C(N)N)C(=O)N1CCC[C@H]1C(=O)NNC(N)=O,.,1.4,.,.
CCOC(=O)c1c(CC(C)C)csc1NC(=O)c1ccccc1C(=O)O,13.2,-1.2,-2.0%,11.2µM*
C(=C\c1ccccc1)/CSc1nnc(-c2ccccc2)n1Cc1ccco1,16.8,0.2,7.1%,7.08µM*
Cc1cccc(C)c1NC(=O)CN1CCN(CCCC(c2ccc(F)cc2)c2ccc(F)cc2)CC1,-78.8*,-78.9,4.4%,-1.3%
COc1cccc(CNC(=O)Cn2c(SCC(=O)Nc3ccc(C)c(C)c3)nc3ccccc32)c1,.,1.0,.,-20.4%
Cc1cccc(C(=O)NCC2CCCO2)c1 (stereo not given),-53.7*,3.1,-11.0%,12.8%
Cc1ccc(NC(=O)Cn2cc(C(=O)C3CCCCC3)c3ccccc32)cc1,.,3.6,.,-2.7%
COc1ccccc1NC(=O)c1c(Nc2ccccc2C)sc(C(=O)Nc2cccc(Cl)c2)c1N,?,-2.8,-18.8%,4.47µM*
CC(=O)NS(=O)(=O)c1ccc(Nc2ccc([N+](=O)[O-])c3nonc23)cc1,-54.1*,-24.5,-1.6%,1.1%
Cc1c(C)c2c(c(C)c1OC(=O)CCC(=O)O)CC[C@@](C)(CCC[C@H](C)CCC[C@H](C)CCCC(C)C)O2,.,6.4,11.1%,.
CCN1CCN(S(=O)(=O)c2ccc(Cl)c(C(=O)NCc3ccco3)c2)CC1,-21.4,4.1,20.4%,0.4%
C#CCNC(=O)C1=C[C@@H](c2csc3ccccc23)C[C@@H](OCc2ccc(CO)cc2)O1,16.3,-4.4,10.3%,-26.6%
COc1ccccc1CNC(=O)CN1C(=O)COc2ccc(S(=O)(=O)Nc3ccccc3)cc21,.,-9.7,0.1%,-22.3%
Cc1cccc(NC(=O)CSc2nc3c([nH]c4ccccc43)c(=O)n2C)c1,-70.5*,-3.0,-9.4%,8.6%
O=c1c(-c2cc(-c3ccccc3)nc3c2COc2ccc(Cl)cc2-3)coc2ccccc12,.,-0.9,0.2%,13.2%
CC(=O)Nc1ccc(NC2=CC(=O)c3ccccc3C2=O)cc1,-17.3,-3.6,17.4%,34.0%
CCCn1c(CNC(=O)c2ccccc2)nc2ccccc21,-78.6*,-8.8,-5.3%,-4.4%
CC(C)N(Cc1nc(-c2ccccc2)no1)C(=O)C(C)(C)C,0.0,2.2,2.5%,?
CC(CN1CCCCC1)NC(=O)c1scnc1-c1ccccc1 (stereo not given),-83.9*,-21.2,3.0%,12.7%
SMILES,D3 antag,D3 ag,GLP1R ag,GLP-1R inv ag
C#CC1(OC(C)=O)CCC2C3CCC4=CC(OC(C)=O)CCC4C3CCC21C (stereo not given),.,.,1.4%,.
Cc1cn(C)c(CC(=O)N2CCN(c3cccc(C(F)(F)F)c3)CC2)c1C(=O)O,.,-19.0,.,-1.5%
Cc1ccc(Cc2nc3ccccc3nc2SCC(=O)N2CCCCC2C)cc1 (stereo not given),.,3.3,-4.8%,10µM*
CC(C)CS(=O)(=O)c1oc(-c2ccc(F)cc2)nc1S(=O)(=O)c1ccccc1,.,-18.9,.,?
COc1ccccc1-c1nc(SCC(=O)NCc2ccccc2)c2c(=O)n(C)c(=O)n(C)c2n1,.,7.9,.,15.3%
CC(C)c1ccc(Nc2cc(C(=O)NCCCN(C)Cc3ccccc3)c3ccccc3n2)cc1,.,-18.3,.,0.6%
CN(CC(=O)NCc1ccccc1)CC(=O)Nc1ccc(Cl)c(C(F)(F)F)c1,6.2,6.3,4.4%,?
CCC(=O)N1CCc2cc(S(=O)(=O)CCC(=O)N3CCN(c4cc(C)ccc4C)CC3)ccc21,.,-3.9,-0.4%,-8.1%
Brc1cccc(OCCn2ccnc2)c1,-65.3*,-3.0,5.9%,-21.9%
O=C(C1CCN(S(=O)(=O)c2cccc3cccnc23)CC1)N1CCCC1,-78.5*,-12.7,-3.4%,-7.4%
